Screening results as filed in PubChem.
Hits are enriched below; roughly 2.4% of the tested compounds scored in any of these assays.
Tau fil binding: binds recombinant human tau filaments; P10636; recombinant tau filaments, thioflavin S fluorescence, 15 h; filaments grown with octadecylsulfate alongside compound; Potency, µM (highest dose often 57.1 µM), for inactives: at the top dose activity change, negative = inhibition; 71,000 tested, 2% active;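 further: potency means the concentration at half of the fitted maximal effect; on the % scale 0 is the no-effect control and ±100 the full control effect; actives lower thioflavin S fluorescence by blocking filaments or displacing dye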
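Assay mix: 1 uM His-tagged tau, 30 uM sodium octadecylsulfate, thioflavine S dye in HEPES/NaCl/DTT buffer. Compound is added prior to the inducer. Fluorescence after 15 h at 37 C.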
BRCT PPI red: BRCT-phosphoprotein interaction inhibition (red fluorophore); BRCT-phosphopeptide binding, red fluorescence polarization; Potency, µM (top dose mostly 76.9 µM), for the others: at the top dose activity change, negative = inhibition, hits mostly inhibitors; 75,000 tested, 0.03% active; AID 892; further: on the % scale 0 is the no-effect control and ±100 the full control effect
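Rhodamine-labelled pBACH1 10-mer (100 nM) bound to BRCT domain (100 nM) at pH 7.3; compounds incubated 12 min room temperature, polarization read. Free peptide defines full inhibition; unlabelled decapeptide titrated as control.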
Hsp90 Hop PPI: changes Hsp90-Hop TPR2A binding signal, up or down. Potency, µM (highest dose often 57 µM), without a hit: at the top dose activity change, negative = inhibition. AID 595. 71,000 tested, 0.44% active. AlphaScreen TPR2A-His6 binding biotin-Hsp90 C-terminal peptide; active means well fitted curve in either direction with a large enough effect; inconclusive means small, poorly fitted or top-dose-only effect, or another doubt; further: potency means the concentration at half of the fitted maximal effect; on the % scale 0 is the no-effect control and ±100 the full control effect
Pol III holo inh: inhibitors of bacterial DNA polymerase III holoenzyme. reconstituted DNA polymerase III holoenzyme replication, biochemical. Potency, µM (series often up to 57.1 µM), without a hit: top-dose activity change, negative = inhibition. 71,000 tested, 0.25% active. AID 603; further: potency means the concentration at half of the fitted maximal effect; on the % scale 0 is the no-effect control and ±100 the full control effect
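Reconstituted *E. coli* holoenzyme (0.35 nM Pol III, 1 nM beta, 154 nM SSB, 2 nM primase) was preincubated with compound for 15 min at RT. Synthesis on 1.4 nM ssM13Gori ran 35 min, then was stopped with PicoGreen/EDTA and read as dsDNA fluorescence.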
BRCT PPI green: blocks human BRCA1 BRCT binding to phosphopeptide, green readout; P38398; BRCA1 BRCT-phosphopeptide binding, green fluorescence polarization; Potency, µM (series often up to 76.9 µM), for the others: at the highest dose activity change, negative = inhibition, most hits filed as inhibitors; 75,000 tested, 0.05% active; AID 875;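 further: potency means the concentration at half of the fitted maximal effect; plate controls were peptide without protein for full effect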
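Fluorescence polarization: His-tagged BRCT (~35 kDa BRCA1 C-terminus, 250 nM) bound to 100 nM fluorescein-labeled phosphorylated 10-aa BACH1 peptide, pH 7.3 phosphate buffer with DTT and Tween 20. Compounds incubated 12 min at room temperature; inhibition read as lowered polarization.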
YjeE inh: inhibitors of E. coli YjeE (TsaE) | purified YjeE enzyme, qHTS inhibition assay | Potency, µM | 71,000 tested, 0.05% active | AID 605
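Purified YjeE (10 uM) with BODIPY Texas Red-labeled ADP probe (2 uM); compounds pin-transferred, 15 min at room temperature. Binding inhibition read as decreased fluorescence polarization; ADP titration as control.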
* marks the source's active call; other numbers are inactive results; i = inactive; ? = inconclusive; . = no result given; ! = repeats disagree; [ ] = remark or other dose. Unless noted, the call rests on the fitted dose curve; in most records, active means well fitted curve in the direction sought with a large enough effect; inconclusive means small, poorly fitted or top-dose-only effect, or another doubt; inactive means no such curve, though single readings can be large; an effect the other way counts as inactive or inconclusive.

SMILES | Tau fil binding | BRCT PPI red | Hsp90 Hop PPI | Pol III holo inh | BRCT PPI green | YjeE inh
CC1=C2[C@@H]3OC(=O)[C@H](C)[C@H]3CC[C@@]2(C)C=CC1=O | 5% | . | -3% | 1% | . | i
NCCc1cc(O)c(O)cc1O | . | -16% | . | . | 6%[3.08 µM] | .
Cc1cc(Cl)ccc1OCC(=O)N1CCN(C)CC1 | 4% | 0% | 0% | -3% | -2% | i
CSCC[C@@H](N)P(C)(=O)O | 4%[11.4 µM] | 1%[15.4 µM] | -3%[11 µM] | -3%[11.4 µM] | -2%[15.4 µM] | i
COCCOC(=O)c1c(N)n(Cc2ccccc2)c2nc3ccccc3nc12 | 17% | 0% | 11% | -7% | -3% | i
O=[As](O)(O)c1ccc(N=Nc2ccc(O)cc2)cc1 | 3.2µM* | 0%[15.4 µM] | -7%[11 µM] | -1%[11.4 µM] | -2%[15.4 µM] | i
CCC1C(=O)OCC1Cc1cncn1C (configuration not stated) | 40µM* | 1% | -1% | -5% | -2% | i
CN1C[C@@H](CNC(=O)OCc2ccccc2)C[C@H]2c3cccc4c3c(cn4C)C[C@@H]21 | 8% | . | -29% | -8% | . | i
COc1cc2c(cc1OC)-c1c(O)c(OC)cc3c1[C@@H](C2)N(C)CC3 | 32µM* | . | ? | -22% | . | i
Nc1nc(N)c(N=Nc2ccc([As](=O)(O)O)c(O)c2)c(N)n1 | -3%[11.4 µM] | 0%[15.4 µM] | -5%[11 µM] | -11%[11.4 µM] | -1%[15.4 µM] | i
CC[C@H](CO)NC(=O)[C@H]1C=C2c3cccc4[nH]cc(c34)C[C@H]2N(C)C1 | 55% | . | 3% | -9% | . | i
C=CCn1c(O)c(C(C)=Nc2ccc(N(CC)CC)cc2)c(=O)[nH]c1=O | 16µM* | -1% | -10% | -4% | 0% | i
Cc1cc(N=Nc2ccccc2C)ccc1N | 7.9µM* | 0% | ? | 9% | 1% | i
CCNC(C)(C)[C@@H](SS)c1ccc(Br)cc1 | 4%[11.4 µM] | 0%[15.4 µM] | -4%[11 µM] | -6%[11.4 µM] | 0%[15.4 µM] | i
CN1CCN(C(=O)COc2ccc3ccccc3c2Br)CC1 | 16µM* | 2% | 2.5µM* | 4% | -1% | i
O=C(O)[C@@H]1[C@H](C(=O)O)[C@]2(Cl)C(Cl)=C(Cl)[C@@]1(Cl)C2(Cl)Cl | -8%[11.4 µM] | -3%[15.4 µM] | -2%[11 µM] | 2µM* | -5%[15.4 µM] | i
O=C(Nc1ccc2c(c1)OCO2)c1cn(Cc2ccc(F)cc2)nn1 | 13µM* | 1% | -22% | -4% | 0% | i
C[C@@]12CC[C@H]3[C@@H](CCC4=C(O)C(=O)CC[C@]43C)[C@H]1CCC2=O | -3% | -3% | -11% | 0% | -5% | i
CC(C)C[C@H](NP(=O)(O)O[C@@H]1O[C@@H](C)[C@@H](O)[C@@H](O)[C@H]1O)C(=O)N[C@@H](Cc1c[nH]c2ccccc12)C(=O)O | 5% | 1% | -3% | -8% | -3% | i
Cc1o[nH]c(=O)c1C[C@@H](N)C(=O)O | ? | 1% | -2% | -2% | 1% | i
CN(C)[C@@H]1C(=O)C(C(N)=O)=C(O)[C@@]2(O)C(=O)C3=C(O)c4c(O)cccc4[C@@](C)(O)[C@H]3[C@H](O)[C@@H]12 | -5% | -6% | -7% | -2% | 1% | i
CN(N=O)c1ccc(O)c(O)c1 | -19% | 6.3µM* | 3.2µM* | 0.4µM* | 10µM* | i
O=C(O)CSCC(=O)O | 4%[11.4 µM] | 1%[15.4 µM] | ? | -8%[11.4 µM] | -1%[15.4 µM] | i
O=C(O)[C@@H]1C[C@H]2C[C@@H](CP(=O)(O)O)CC[C@H]2CN1 | 32µM* | -1% | 4% | -2% | -2% | i
Cc1ccc(N=C=O)cc1N=C=O | 57% | 1% | -3% | -5% | -1% | i
SMILES | Tau fil binding | BRCT PPI red | Hsp90 Hop PPI | Pol III holo inh | BRCT PPI green | YjeE inh
O=C1CC[C@@]2(O)[C@H]3Cc4ccc(O)c5c4[C@@]2(CCN3CC2CC2)[C@@H]1O5 | ? | -2% | -6% | -3% | -3% | i
c1cc2cc(c1)C[n+]1ccc(c3ccccc31)NCc1ccc(cc1)CNc1cc[n+](c3ccccc13)C2 | -17% | -2% | -12% | 32µM* | 7% | i
N#C/C(=C\c1ccc(O)c(O)c1)C(N)=S | 78% | 0% | ? | -10% | 195% | i
Cl.Cl.Cl.Cl.Cl.Cl.N.N.N.N.NNNNN.NNNNN.O.O.[Ru].[Ru].[Ru] | ? | 1% | ? | ? | -2% | 79µM*
CCCCc1ccc2[nH]cc(CCN)c2c1 | 16µM* | 0% | -4% | -2% | -4% | i
COC(=O)/C=C\C(=O)N[C@@H]1CC[C@@]2(O)[C@H]3Cc4ccc(O)c5c4[C@@]2(CCN3CC2CC2)[C@@H]1O5 | 32µM* | -2% | -1% | -3% | 0% | i
COCCCn1c(N)c(C(=O)NCCC(C)C)c2nc3ccccc3nc21 | 3% | -3% | 25µM* | -12% | 0% | i
O=C1C[C@@H]2OCC=C3CN4CC[C@]56c7ccccc7N1[C@H]5[C@@H]2[C@H]3C[C@@H]46 | ? | . | -6% | -5% | . | i
[O]=[Cr](=[O])([OH])[O][Cr](=[O])(=[O])[OH] | 1.3µM*! | -3% | ? | 5µM*! | -3% | i
O=[N+]([O-])c1ccc2c3c(cccc13)CC2 | 25µM* | -2% | -7% | -7% | -3% | i
CC(=O)[C@@H]1CC[C@@H]2[C@H]3CC[C@H]4C[C@@H](O)CC[C@]4(C)[C@@H]3C(=O)C[C@]21C | 8% | . | -6% | 0% | . | i
CC1=NCCc2c1[nH]c1cc(O)ccc21 | 236% | 2% | -13% | -4% | 32µM*! | i
CN1[C@@H]2CC[C@H]1CC(O[C@@H](c1ccccc1)c1ccccc1N)C2 (some centres not stated) | -9% | -1% | -8% | -4% | -1% | i
N[C@@H](Cc1cc(O)c(O)cc1O)C(=O)O | 25µM* | ? | 7.9µM* | 0.4µM* | ? | i
CN(C)[C@@H]1C(=O)C(C(N)=O)=C(O)[C@]2(O)C(=O)C3=C(O)c4c(O)cccc4[C@](C)(O)[C@H]3C[C@@H]12 | -4%[11.4 µM] | ? | -7%[11 µM] | 3.2µM* | ? | i
Cc1o[nH]c(=O)c1C[C@H](N)C(=O)O | 32µM*! | 0% | 1% | 2% | 0% | i
O=C(O)Cc1cccnc1C(=O)O | ? | 1% | 7.9µM* | -2% | -2% | i
CC1=C[C@@H]2c3cccc4[nH]cc(c34)C[C@H]2N(C)C1 | 91% | . | -23% | -14% | . | i
C[C@]12CC[C@H](O)C[C@@H]1CC[C@H]1[C@H]2CC[C@]2(C)[C@H](C(=O)CO)CC[C@@H]12 | 2% | 1% | 2% | -3% | 1% | i
O=[N+]([O-])c1cccc2ccccc12 | 8% | 1% | -2% | 3% | 0% | i
CCCCCCC[n+]1ccc(-c2cc[n+](CCCCCCC)cc2)cc1 | 16µM* | 0% | -3% | -3% | 1% | i
